Values joined by “and” are separate entries in the source; they are usually repeats but may differ in a detail not shown here. Equal values may be shown once. Inconclusive results are not listed. Active and inactive are the calls of the source. The calls were made as follows, unless noted: active = hit-call score of the fitted dose curve at least 0.9, where 1 is the maximum; inactive = score below 0.9.

Read-out in assay [1]: Collagen I, COL1A1 (gene 1277)
The experiment in a line: BSK_MyoF_CollagenI: BioMAP Diversity Plus: MyoF Assay for Collagen I Biomarker Activity (AID 2284238). As to conditions: primary human lung fibroblasts. The method in brief:
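Multiplexed primary human lung fibroblast system; Collagen I measured by ELISA at 24 h post-dose. Increases are referenced to DMSO.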

Read-out in assay [2]: Collagen III, COL3A1 (gene 1281)
Briefly: BSK_MyoF_CollagenIII: BioMAP Diversity Plus: MyoF Assay for Collagen III Biomarker Activity (AID 2284239). To be noted: primary human lung fibroblasts. The method in brief: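 Compounds are added to primary human lung fibroblasts and left for 24 hours. Collagen III is then quantified by ELISA. Analysis takes DMSO as baseline and fits increases in signal.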

Read-out in assay [3]: Interleukin 17F (IL17F), IL17F (gene 112744)
Briefly: BSK_BT_xIL17F: BioMAP Diversity Plus: BT Assay for Interleukin 17F (IL17F) Biomarker Activity (AID 2284243). To be noted: primary human B cells with PBMC. The method in brief:
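Measures secreted IL-17F from a human B cell plus PBMC co-culture at 24 h post-dose by Luminex xMAP, with DMSO defining baseline activity.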

Assay [4] in a line: TAMU_PeakParms_SingleDonor1434_QT: Texas A&M University (TAMU) 1.5-hr Human Induced Pluripotent Stem Cell (iPSC)-derived Cardiomyocytes Calcium (Ca+2) Flux Assay for Cardiotoxicity: QT (decay-rise ratio) (AID 2284235; active = hit-call score of the fitted dose curve at least 0.9, where 1 is the maximum). The method in brief: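 Decay/rise ratio of calcium-flux fluorescence scored after 90 min exposure (37C) of donor 1434 iPSC cardiomyocytes to 0.2–100 uM (0.5% DMSO). Beat-cessation and severe-notch points removed; POD is EC05, a 5% rise over DMSO.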

Assay [5] can be described thus: CCTE_Mundy_HCI_Cortical_NOG_NeuronCount: CCTE's Neurite Outgrowth Assay in rat cortical cells for Neuron Count, Mundy Lab (AID 2284236; active = hit-call score of the fitted dose curve at least 0.9, where 1 is the maximum;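 also: neurons counted by imaging betaIII-tubulin and Hoechst stained cortical cells; cells exposed to compound for about 48 hours before fixation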). The method in brief:
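Read-out: neuron number by high-content imaging of betaIII-tubulin (Alexa Fluor-488) and Hoechst-labelled rat primary cortical cells.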

Assay [6] can be described thus: CCTE_Mundy_HCI_Cortical_NOG_BPCount: CCTE's Neurite Outgrowth Assay in rat cortical cells for Branch Point Count, Mundy Lab (AID 2284237).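 As to AC50: branch points counted about two days after chemical exposure.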 The method in brief: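 Measured 50.33 h after dosing, this morphology endpoint uses rat primary cortical cultures labelled for betaIII-tubulin. Branch points are quantified by high-content imaging, with DMSO as negative control and baseline.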

A short description of assay [7]: CCTE_Mundy_HCI_hNP1_Casp3_7: CCTE's Caspase-Glo 3/7 Assay in human neuroprogenitor cells for Apoptosis, Mundy Lab (AID 2284240). The method in brief:
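Apoptosis is scored by activated caspase-3/7 luminescence in WA09-derived neural progenitor cells, measured 26.5 h after chemical dosing. Values represent gain of signal relative to DMSO vehicle.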

Assay [8] in a line: CCTE_Mundy_HCI_hNP1_CellTiter: CCTE's Cell Titer-Glo 2 Assay in human neuroprogenitor cells for Viability, Mundy Lab (AID 2284241; active = hit-call score of the fitted dose curve at least 0.9, where 1 is the maximum;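 as to AC50: a hit is a drop in ATP luminescence versus DMSO meaning reduced viability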). Put shortly:
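Human neural progenitor cells (hNP1, WA09-derived) were plated on poly-L-ornithine/laminin and grown 40 to 44 hours at 37 °C, 5% CO2 before chemical addition. Twenty-four hours later, ATP was measured by CellTiter-Glo luminescence; loss of signal versus DMSO indicates reduced viability.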

A short description of assay [9]: CCTE_Mundy_HCI_Cortical_Synap_Neur_Matur_NeuronCount: CCTE's Synaptogenesis and Neurite Maturation Assay in rat cortical cells for Neuron Count, Mundy Lab (AID 2284242; active = hit-call score of the fitted dose curve at least 0.9, where 1 is the maximum;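 as to AC50: neuron number from Hoechst nuclei and MAP2 staining by high-content imaging; hits reduce neuron count versus DMSO baseline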). Put shortly: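 Cortical cells from rat are plated, treated with AraC at DIV 5, and exposed to test chemicals with a media change at DIV 7. At DIV 12 they are fixed and immunostained (MAP2, synaptophysin), and imaged neuron counts are compared against DMSO controls.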

Assay [10] is described as follows: TAMU_HCS_1.5hr_SingleDonor1434_Cytotoxicity: Cytotoxicity Assessment using High-content Screening (HCS) Fluorescent Imaging for the Texas A&M University (TAMU) 1.5-hr Human Induced Pluripotent Stem Cell (iPSC)-derived Cardiotoxicity Assay (AID 2284234; active = hit-call score of the fitted dose curve at least 0.9, where 1 is the maximum). Put shortly: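 Nuclear counts from Hoechst 33342 imaging define cytotoxicity here, with EC10 (10% cell-count loss relative to DMSO) as point of departure. iPSC cardiomyocytes received 0.2-100 uM test chemical in 0.5% DMSO for 1.5 h at 37 C.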

Consider `FC(F)C(F)(F)COCC1CO1` (configuration not stated), for which the outcome in [1], in [2] and in assay [3] was inactive.

On to `FC(F)(F)COC(OCC(F)(F)F)OCC(F)(F)F`, for which the outcome in assay [1], in [2] and in assay [3] was inactive.

As to `COc1cc2c(c(OC)c1OC)-c1ccc(OC)c(=O)cc1[C@@H](NC(C)=O)CC2`, the outcome in [4] was inactive. Moreover, the AC50 (as a rule, the midpoint of the concentration-response curve, whichever way the signal moves) was 0.0535 µM (active) in assay [5]; 0.00988 µM (active) in assay [6]; 0.0228 µM (active) in [7]; 0.0224 µM (active) in assay [8]; 0.0339 µM (active) in assay [9].

Turning to `O=C(Cl)C(F)(F)C(F)(F)C(F)(F)C(=O)Cl`, the outcome in assay [1], in assay [2], in [7], in [8] and in assay [3] was inactive.

In the case of `CCCC(CCC)C(=O)O`, the outcome in assay [4], in [6], in assay [8] and in [9] was inactive. In addition, the AC50 in [7] is 1500 µM (active).

In the case of `CC(C)C(=O)Nc1ccc([N+](=O)[O-])c(C(F)(F)F)c1`, the call in assay [10] and in assay [4] was inactive.

As to `FC(F)=C(F)C(F)(F)C(F)(F)C(F)(F)C(F)(F)C(F)(F)C(F)(F)F`, the result in [1], in assay [2], in [7], in assay [8] and in assay [3] was inactive.

Regarding `NCC(F)(F)C(F)(F)C(F)(F)C(F)(F)F`, the result in assay [1], in assay [2] and in assay [3] was inactive.

In the case of `S=P(N1CC1)(N1CC1)N1CC1`, the result in [1] and in assay [2] was inactive. Besides, the AC50 in [3] was 20.9 µM (active).

On to `C[Si](C)(C)C(F)(F)C(F)(F)C(F)(F)F`, for which the result in assay [1], in [2] and in [3] was inactive.

Regarding `FC(F)(F)C(F)(F)C(F)(F)C(F)(F)C(F)(F)C(F)(F)I`, the AC50 in [1] was 33.1 µM (active) and 39.4 µM (active); in [2], 30 µM (active). Besides, the compound was classed as inactive in [7], in [8] and in assay [3].

Regarding `OC[C@H]1O[C@@](CO)(O[C@H]2O[C@H](CO)[C@@H](O)[C@H](O)[C@H]2O)[C@@H](O)[C@@H]1O`, the result in [10] was inactive.

On to `NC(=O)N1c2ccccc2C=Cc2ccccc21`, for which the outcome in [5], in [6], in [7] and in [8] was inactive.

`c1ccc2cc3ccccc3cc2c1`: the call in [5], in assay [6], in assay [7] and in [8] was inactive.

The values are drawn from PubChem BioAssay (EPA / NIEHS).
